This is part of a sample that, as a whole, favours compounds with a hit. Of some 83,000 tested, about 20% had one in any assay.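 Percent growth is the endpoint: 0 to 100 indicates growth inhibition (40 means 60% inhibition), 0 means no net growth, and negative values indicate cell death.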 Values without a mark were called inactive. Calls of active or inactive are those of the source. Rule for the calls: active = growth percent below 10; inactive = the rest.

Assay in all cases: NCI-60 one-dose screen, 48 h (100 = growth as untreated, 0 = no growth, -100 = all killed)
Common to all, as to details: 10 µM unless noted

In test [1] the test system is SK-MEL-2 melanoma.
Test [2] relates to SN12C renal.
Test [3] relates to UO-31 renal.
The test system of test [4] is TK-10 renal.
Test [5] has as its system ACHN renal.
Test [6] deals with CAKI-1 renal.
Test [7] deals with A498 renal.
The test system of test [8] is CCRF-CEM leukemia.
Test [9] has as its system MOLT-4 leukemia.

With `COc1cc(NC(C)CCCNC(C)C)c2ncccc2c1OC` (centres undefined), the growth in test [1] is 90.8%; in [2] it was 85.8%; in test [3] it was 57.7%; in test [4], 105%; in [5], 104%; in test [6] it was 88.2%. Moreover, the results for the growth in [7], in [8] and in [9] were 61.3%, 89.3% and 98.4%, respectively.

On to `CCOc1nc(-c2ccccc2)cc2c(O)c(C(=O)NN)[nH]c(=O)c12`, for which the growth in [1] is 83.7%; in test [2], 109%; in test [3] it was 88.6%; in test [4], 120%; in test [6], 109%; in test [7] it was 115%. In addition, the values for the growth in test [8] and in [9] were 103% and 113%, respectively.

In the case of `CC(C)(C)n1cc(-c2ccnc(NCCCNS(=O)(=O)c3ccc(F)cc3)c2)c(-c2cccc(F)c2)n1`, the growth in test [1] is 88.4%; in test [2] it was 66.5%; in test [3], 50.3%; in [4] it was 97.7%; in test [5] it was 61.4%; in test [6], 53.6%. In addition, the growth is 70.2% in [7], 49.1% in test [8] and 41.7% in test [9].

For `C#CCOc1ccc2ncnc(Nc3ccc(NC(=O)CCl)cc3)c2c1`, the growth in test [1] is -7.65% (active); in test [2], -13.2% (active); in test [3], -25.8% (active); in [4], 1.64% (active); in [5], -51.2% (active); in [6], 35.8%. Moreover, the growth in [7] was 55.9%; in test [8] it was -23.7% (active); in test [9], -8.27% (active).

On to `Brc1c2c(c(Br)c3ccccc13)CCCC2`, for which the growth in [1] was 93.8%; in test [2], 94.2%; in [3], 95.2%; in test [4], 99.2%; in test [5], 104%; in test [6], 99.2%. Further, the growth in test [7] was 94.6%; in test [8], 96.5%; in test [9], 95.8%.

On to `Cc1ccc(CNc2ccc(Cl)cc2NCc2ccc(C)c(O)c2)cc1O`, for which the growth in test [1] is 33.3%; in test [2], -27.8% (active); in test [3], 11.9%; in [4], 52.3%; in [5], 0.115% (active); in [6], 37.4%. Besides, the values for the growth in [7], in test [8] and in test [9] were 82.2%, 9.13% (active) and -10.5% (active), respectively.

As for `CN1C(=O)/C(=C/c2cn(-c3ccccc3)nc2-c2ccccc2)SC1=S`, the growth was 107% in [1]; 100% in test [2]; 92.2% in test [3]; 112% in test [4]; 100% in test [5]; 89.1% in test [6]. Further, the values for the growth in test [7], in test [8] and in [9] were 79.2%, 107% and 114%, respectively.

As to `Fc1cccc(CNc2c3ccccc3nc3ccccc23)c1F`, the growth in test [1] is 107%; in [2], 49%; in test [3], 40.1%; in [4], 89.2%; in test [5], 30.6%; in test [6] it was 45.7%. Besides, the values for the growth in test [7], in [8] and in test [9] were -0.792% (active), 62.4% and 28.4%, respectively.

As to `COc1ccc(C2c3sc4c(F)cccc4c3Oc3nc[nH]c(=O)c32)cc1` (centres undefined), the growth is 97.8% in [1]; 77.8% in test [2]; 47.6% in [3]; 110% in [4]; 72.7% in test [5]; 76.6% in test [6]. The growth in test [7] was 95%; in test [8], 85.3%; in test [9], 84.2%.

In the case of `CC(=O)N(N=Nc1ccccc1)c1cccc2ccccc12`, the growth in test [1] was 20.1%; in test [2], 85.7%; in test [3], 61.2%; in test [4] it was 96.8%; in test [5] it was 8.59% (active); in [6] it was 31.8%. For the same compound, the growth was 115% in test [7], 79.8% in [8] and 76.8% in [9].

`COc1cc(-c2cc(-c3ccc(N(C)C)cc3)nc(N3CCC(O)CC3)c2C#N)cc(OC)c1OC`: the growth in [1] was -54.2% (active); in test [2], 26.4%; in test [3] it was -45.1% (active); in [4] it was 14.9%; in [5] it was 15.1%; in test [6], -22.6% (active). In addition, the growth in test [7] is 26.3%; in test [8] it was 26.6%; in test [9] it was 2.62% (active).

On to `N#Cc1c(-c2ccccc2)cc(-c2ccccc2)n(CCCCCC(=O)Nc2ccccc2N)c1=O`, for which the growth was 89.7% in test [1]; 59% in test [2]; 34.4% in test [3]; 72.8% in [4]; 73.7% in test [5]; 29.7% in test [6]. Moreover, the values for the growth in test [7], in test [8] and in test [9] were 96.7%, 6.3% (active) and 9.12% (active), respectively.

On to `O=C(Cn1cc(CN2CCCCCC2)nn1)Nc1ccc2c(ccn2Cc2ccccc2)c1`, for which the growth was 93.2% in test [1]; 101% in [2]; 54.4% in test [3]; 92.2% in test [4]; 107% in [5]; 87.6% in test [6]. Also, the growth in [7] was 95.2%; in [8], 1.87% (active); in test [9] it was 89.9%.

As for `COC(=O)CNC(=O)[C@H](Cc1ccccc1)NCc1ccncc1`, the growth in test [1] was 95.3%; in test [2], 99.3%; in test [3], 91.2%; in test [4], 88.5%; in test [5], 107%; in test [6] it was 99.1%. In addition, the growth in test [7] was 88.3%; in test [8] it was 86%; in test [9], 105%.

Regarding `Cc1cnc(C(=O)NNc2nc3sc4c(c3c(=O)n2C)C(C)CCC4)cn1` (centres undefined), the growth is -6.07% (active) in [1]; 9.01% (active) in test [2]; -0.356% (active) in test [3]; 27.2% in test [4]; 9.47% (active) in [5]; 2.74% (active) in test [6]. In addition, the growth in [7] was 21.1%; in test [8], 2.41% (active); in test [9] it was 3.79% (active).

As for `CC(=O)Nc1nc2ccc(NS(=O)(=O)c3cccc4c(N(C)C)cccc34)cc2[nH]1`, the growth is 80.8% in test [1]; 69.8% in test [2]; 68.4% in test [3]; 102% in test [4]; 75.7% in test [5]; 42.7% in [6]. For the same compound, the growth in test [7] is 2.64% (active); in test [8], 47.9%; in test [9] it was 59.4%.

`CO[C@H]1/C=C(/C)CCC[C@H](C)[C@H](O)[C@@H](C)C(=O)C(C)(C)[C@@H](O)CC(=O)O[C@@H]1/C(C)=C/c1csc(C)n1`: the growth was -5.73% (active) in test [1]; 38.9% in [2]; 21.8% in test [3]; 18.8% in [4]; 50% in test [5]; 10.8% in [6]. The growth in test [7] is 2.04% (active); in [8] it was 25.7%; in [9], 14.6%.

On to `O=C(CCc1nnc(Cn2cnc3nc[nH]c3c2=O)o1)c1nc2ncccc2[nH]1`, for which the growth is 103% in test [1]; 95.1% in test [2]; 80.8% in [3]; 96.9% in test [4]; 105% in test [5]; 92.2% in [6]. For the same compound, the results for the growth in [7], in [8] and in test [9] were 94.8%, 90.5% and 103%, respectively.

Turning to `O=C1C(Cl)=C(Oc2ccccc2)C(=O)c2ccccc21`, the growth was 73.4% in [1]; 87.9% in test [2]; 51.7% in test [3]; 49.4% in [4]; 26.6% in [5]; 76.9% in test [6]. Further, the growth in test [7] is 98.7%; in test [8], 8.95% (active); in test [9], 57.4%.

On to `COC(=O)[C@H]1CCCN1C[C@@H](O)CN1C(=O)/C(=C\c2cc(OC)c(OC)c(OC)c2)c2ccccc21`, for which the growth was 94.3% in test [1]; 98.2% in test [2]; 82.1% in [3]; 102% in test [4]; 105% in test [5]; 93.1% in test [6]. The growth was 113% in [7], 93.9% in test [8] and 81.6% in test [9].

These data come from PubChem BioAssay (NCI).
